Compound activity from PubChem.
This is one part of a sample in which hits are shown more often than they occur.
ROS inducer = raises reactive oxygen species in U2OS cancer cells. U2OS ROS induction, H2DCF-DA fluorescence. ROS induction (% of piperlongumine), % at 10 µM. 2% of 46,000 active. AID 624156; in the data active means ROS induction above about 79%, passing the limit was not always enough;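 further: 0% = DMSO vehicle median and 100% = reference compound median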
* = called active by the depositor.

Screening COc1ccc(S(=O)(=O)N(C)CC(=O)Nc2ccccc2F)cc1Cl returned ROS inducer 0.
Screening CC(C)(C)c1ccc(C(=O)N2CCN(c3ccc([N+](=O)[O-])c(NCc4cccnc4)c3)CC2)cc1 returned ROS inducer 106*.
Screening CCOC(=O)CNc1nc2ccccc2n2cnnc12 returned ROS inducer -4.
C[C@H](CO)N1C[C@H](C)[C@H](CN(C)Cc2ccc(Oc3ccccc3)cc2)Oc2ccc(NC(=O)Cc3cn(C)c4ccccc34)cc2CC1=O was read as ROS inducer 5.
C[C@H]1CN([C@@H](C)CO)C(=O)Cc2cc(N(C)C)ccc2O[C@H]1CN(C)C(=O)Nc1cccc2ccccc12 was read as ROS inducer 6.
Screening COc1ccc(NC(=O)N(C)C[C@@H]2Oc3ccc(NC(=O)CCN4CCOCC4)cc3C(=O)N([C@@H](C)CO)C[C@@H]2C)cc1 returned ROS inducer 12.
`C=C[C@](C)(O)CC/C=C(\C)C(=O)O[C@@H]1[C@@H]2O[C@]2(C)[C@H]2[C@H](O[C@@H]3O[C@H](CO)[C@@H](O)[C@H](O)[C@H]3O)OC=C[C@@]12OC(=O)/C(C)=C/CC[C@](C)(O)C=C` gave ROS inducer -5.
`Cc1cc(NC(=O)c2nn3c(C(F)(F)F)cc(-c4ccccc4)nc3c2Cl)nn1CC(=O)N1CCOCC1` gave ROS inducer -18.
For C[C@H]1CN([C@@H](C)CO)C(=O)c2cccc(NC(=O)Nc3ccc(F)cc3)c2O[C@@H]1CN(C)Cc1ccc2c(c1)OCO2 the results were ROS inducer 16.
O=C(OCCn1ncc2ccccc2c1=O)c1ccc(F)cc1Cl was read as ROS inducer 19.
Screening COc1cc(Cl)c(C)cc1NC(=O)CN(C)S(=O)(=O)c1ccc(Br)cc1 returned ROS inducer 7.
C[C@H](CO)N1C[C@H](C)[C@H](CN(C)Cc2ccc(F)cc2)Oc2ncc(-c3cccc(C(F)(F)F)c3)cc2C1=O was read as ROS inducer 77*.
C[C@@H]1CN([C@H](C)CO)C(=O)c2cc(NC(=O)c3ccncc3)ccc2O[C@@H]1CN(C)Cc1ccc(Cl)c(Cl)c1 was read as ROS inducer -11.
For CC(=O)c1ccc(NC(=O)CSc2ncnc3c2sc2nc4c(cc23)COC(C)(C)C4)cc1 the results were ROS inducer -3.
Screening Cc1sc2c(c1C)C(=O)C(C(=O)Nc1ccc(Cl)cc1)S(=O)(=O)N2C (stereo unspecified) returned ROS inducer 21.
`CCSC(SCC)=C(C#N)C(=O)Nc1ccccc1` gave ROS inducer -9.
C[C@@H]1CCCCO[C@@H](CN(C)S(=O)(=O)c2ccc(Cl)cc2)[C@@H](C)CN([C@H](C)CO)C(=O)c2cc(NC(=O)c3ccncc3)ccc2O1 was read as ROS inducer 11.
`C[C@H](CO)N1C[C@H](C)[C@H](CN(C)S(=O)(=O)c2cn(C)cn2)Oc2ncc(C#CCN(C)C)cc2C1=O` gave ROS inducer 4.
`C[C@@H]1CCCCO[C@@H](CN(C)C(=O)Nc2ccccc2)[C@@H](C)CN([C@H](C)CO)C(=O)c2cc(NS(=O)(=O)c3cccs3)ccc2O1` gave ROS inducer 9.
Screening CCCC(O)C#Cc1cnc2c(c1)C(=O)N([C@H](C)CO)C[C@H](C)[C@H](CN(C)S(=O)(=O)c1cccs1)O2 (stereo partly specified) returned ROS inducer 11.
`Cc1[nH]n(-c2ccccc2)c(=O)c1/C=C1\C=NN=C1c1ccccc1` gave ROS inducer 106*.
`COc1ccc(NC(=O)Nc2ccc3c(c2)C(=O)N([C@H](C)CO)C[C@H](C)[C@@H](CN(C)S(=O)(=O)c2cn(C)cn2)O3)cc1` gave ROS inducer -4.
Cc1ccc(S(=O)(=O)N(C)C[C@@H]2Oc3ccc(NC(=O)Nc4c(C)noc4C)cc3C(=O)N([C@H](C)CO)C[C@H]2C)cc1 was read as ROS inducer 1.
C[C@H]1CN([C@@H](C)CO)C(=O)c2cc(NC(=O)Nc3ccc4c(c3)OCO4)ccc2O[C@H]1CN(C)C(=O)Nc1ccc(F)cc1 was read as ROS inducer 86*.
For CCc1nc2sc3c(NCCc4ccccc4)ncnc3c2c2c1CCCC2 the results were ROS inducer -5.
`COc1ccc(S(=O)(=O)N(C)C[C@H]2OCCCC[C@@H](C)Oc3ccc(NS(=O)(=O)c4ccc(Cl)cc4)cc3C(=O)N([C@H](C)CO)C[C@@H]2C)cc1` gave ROS inducer 35.
CCOc1ccc(NC(=O)CSc2nc(C)nc3sc4c(c23)CCCC4)cc1 was read as ROS inducer -2.
C[C@@H]1CCCCO[C@H](CN(C)C(=O)Nc2cccc3ccccc23)[C@@H](C)CN([C@H](C)CO)C(=O)c2cc(NC(=O)Nc3cccc4ccccc34)ccc2O1 was read as ROS inducer 53.
Screening Nc1nc(SCc2nc(-c3ccccc3)no2)n[nH]1 returned ROS inducer -13.
C/C=C/C=C/C(=O)c1cc(C)c(O)c(C)c1O was read as ROS inducer 102*.
`Cc1ccc(SC(=O)c2c(C)noc2-c2cc(C)on2)cc1` gave ROS inducer 109*.
Screening Cc1cc2nc(SCC(=O)NN)[nH]c2cc1C returned ROS inducer -26.
For C[C@H](CO)N1C[C@H](C)[C@@H](CN(C)C(=O)Nc2ccc(N3CCCCC3)cc2)OCc2cnnn2CCCC1=O the results were ROS inducer 1.
`C=CCNC(=O)[C@H]1[C@@H]2C(=O)O[C@@H](c3ccccc3)[C@@H](c3ccccc3)N2[C@@H](c2ccc(OCCO)cc2)[C@]12C(=O)Nc1ccc(C#Cc3ccc(OC)cc3)cc12` gave ROS inducer 14.
Cc1ccc(S(=O)(=O)N(C)C[C@H]2OCCCC[C@@H](C)Oc3ccc(NS(=O)(=O)c4ccc(F)cc4)cc3C(=O)N([C@H](C)CO)C[C@@H]2C)cc1 was read as ROS inducer 35.
For C=C1C(=O)O[C@@H]2C=C(C)[C@@H]3CC[C@@](C)(O)[C@@H]3C[C@H]12 the results were ROS inducer -3.
Screening C[C@@H]1CN([C@H](C)CO)C(=O)Cc2cc(NC(=O)c3ccncc3)ccc2O[C@@H]1CN(C)C(=O)NC1CCCCC1 returned ROS inducer 9.
`COc1ccc(NC(C)=S)cc1C` gave ROS inducer -1.
